# From PubChem BioAssay (NCATS)
# “And” between values parts separate entries of the source, which are not always exact repeats. Equal values may be shown once. Records with an inconclusive call do not appear. Some structures have more than one record in an assay (separate samples or runs), and their calls can disagree. Unmarked numbers belong to inactive results. The source made the active and inactive calls. Calls follow the shape of the dose curve; as a rule, active = well fitted inhibition curve with a large enough effect; inconclusive = small, poorly fitted or top-dose-only effect; inactive = flat fitted curve, though single readings scatter.
# How the values were obtained:
# JCK = assay: qHTS profiling for inhibitors of Plasmodium falciparum proliferation (AID 504749); also: potency is read from the fitted curve at half-maximal effect; details: P. falciparum in erythrocytes, SYBR Green DNA, 72 h; series mostly up to 28.7 µM
# Method in brief: (§1)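 Fluorescence of SYBR Green-bound parasite DNA, read at 485/535 nm, served as the growth measure. Infected erythrocytes were cultured with compound 72 h; artemisinin (0.29 uM) and DMSO wells defined the normalization range.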
# N140 = assay: as above; details: P. falciparum in erythrocytes, SYBR Green DNA, 72 h; series mostly up to 28.7 µM
# Method in brief: as §1
# P93_24 = assay: as above; details: P. falciparum in erythrocytes, SYBR Green DNA, 72 h; series mostly up to 28.7 µM
# Method in brief: as §1
# P94_40 = assay: as above; details: P. falciparum in erythrocytes, SYBR Green DNA, 72 h; series mostly up to 28.7 µM
# Method in brief: as §1
# PAD = assay: as above; details: P. falciparum in erythrocytes, SYBR Green DNA, 72 h; series mostly up to 28.7 µM
# Method in brief: as §1
# PC15 = assay: as above; details: P. falciparum in erythrocytes, SYBR Green DNA, 72 h; series mostly up to 28.7 µM
# Method in brief: as §1
# PC26 = assay: as above; details: P. falciparum in erythrocytes, SYBR Green DNA, 72 h; series mostly up to 28.7 µM
# Method in brief: as §1
# PC49 = assay: as above; details: P. falciparum in erythrocytes, SYBR Green DNA, 72 h; series mostly up to 28.7 µM
# Method in brief: as §1
# SC27B = assay: as above; details: P. falciparum in erythrocytes, SYBR Green DNA, 72 h; series mostly up to 28.7 µM
# Method in brief: as §1
# TAB109 = assay: as above; details: P. falciparum in erythrocytes, SYBR Green DNA, 72 h; series mostly up to 28.7 µM
# Method in brief: as §1
# TAB113 = assay: as above; details: P. falciparum in erythrocytes, SYBR Green DNA, 72 h; series mostly up to 28.7 µM
# Method in brief: as §1
# TAB165 = assay: as above; details: P. falciparum in erythrocytes, SYBR Green DNA, 72 h; series mostly up to 28.7 µM
# Method in brief: as §1
# W2 = assay: as above; details: P. falciparum in erythrocytes, SYBR Green DNA, 72 h; series mostly up to 28.7 µM
# Method in brief: as §1
# CRL-7250 = normal cell line; assay: Cytotoxic Profiling of Annotated Libraries Using Quantitative High-Throughput Screening (AID 1296008); details: Five cell lines viability, CellTiter-Glo ATP luminescence, 48-72 h; max response: stronger effect = lower value; also: potency is read from the fitted curve at half-maximal effect; as to max response: % is scaled to controls: 0 for no effect and ±100 for the full control effect
# Method in brief: (§2)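 Compounds were pin-transferred onto cells and incubated 48 or 72 hr at 37 degree Celsius, 95% humidity. CellTiter-Glo was added, plates sat 10 min at room temperature, then ATP-coupled luminescence was imaged as the viability read-out.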
# HaCat [1] = assay: as above; details: Five cell lines viability, CellTiter-Glo ATP luminescence, 48-72 h; max response: stronger effect = lower value
# Method in brief: as §2
# KB-3-1 = assay: as above; details: Five cell lines viability, CellTiter-Glo ATP luminescence, 48-72 h; max response: stronger effect = lower value
# Method in brief: as §2
# NIH3T3 = assay: as above; details: Five cell lines viability, CellTiter-Glo ATP luminescence, 48-72 h; max response: stronger effect = lower value
# Method in brief: as §2
# HEK293 = assay: as above; details: Five cell lines viability, CellTiter-Glo ATP luminescence, 48-72 h; max response: stronger effect = lower value
# Method in brief: as §2
# HACAT [2] = assay: qHTS assay to identify novel small-molecules to repurpose for Merkel cell carcinoma treatment (AID 1296009); details: MCC and control cell lines, CellTiter-Glo viability, 72 h; at 44.8 µM (top of the series) unless noted
# Method in brief: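 Luminescence from CellTiter-Glo, read 10 min after addition at room temperature, reported viability following a 72 hr, 37 degree celsius treatment with NPC or MIPE compounds in titration; values normalized to plate controls.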
# Also: nearly all actives have a fitted effect of over 60% in size.
smiles,measurement,setting,value
CC(=O)[C@@]1(O)CC[C@H]2[C@@H]3CCC4=CC(=O)CC[C@]4(C)[C@H]3CC[C@@]21C,Potency,JCK,inactive
same,Potency,N140,inactive
same,Potency,P93_24,inactive
same,Potency,P94_40,inactive
same,Potency,PAD,inactive
same,Potency,PC15,inactive
same,Potency,PC26,inactive
same,Potency,PC49,inactive
same,Potency,SC27B,inactive
same,Potency,TAB109,inactive
same,Potency,TAB113,inactive
same,Potency,TAB165,inactive
same,Potency,W2,inactive
same,outcome,CRL-7250,inactive
same,max response,HaCat [1],1.18%
same,max response,KB-3-1,-5.68%
same,max response,NIH3T3,2.18%
Brc1c(NC2=NCCN2)ccc2nccnc12,Potency,JCK,inactive
same,Potency,P93_24,11.2 µM (active)
same,Potency,P94_40,inactive
same,Potency,PC49,inactive
same,Potency,SC27B,inactive
same,Potency,W2,5.36 µM (active)
same,max response,CRL-7250,-13%
same,max response,HEK293,-12.5%
same,max response,KB-3-1,-13.6%
same,max response,NIH3T3,-5.35%
C[C@]12CC[C@@H]3c4ccc(O)cc4C[C@@H](CCCCCCCCCS(=O)CCCC(F)(F)C(F)(F)F)[C@H]3[C@@H]1CC[C@@H]2O (stereo not given in full),max response,CRL-7250,-49.4%
same,max response,HaCat [1],-6.63%
same,max response,KB-3-1,3.54%
same,max response,NIH3T3,-7.29%
Cc1nc2sccn2c(=O)c1CCN1CCC(=C(c2ccc(F)cc2)c2ccc(F)cc2)CC1,Potency,P94_40,11.2 µM (active)
same,Potency,TAB165,12.6 µM (active)
same,outcome,CRL-7250,inactive
same,max response,HaCat [1],-3.76%
same,max response,KB-3-1,-12.7%
same,max response,NIH3T3,-6.97%
CNCCC(Oc1ccccc1OC)c1ccccc1 (stereo not given),Potency,PC49,3.16 µM (active)
same,Potency,TAB165,11.2 µM (active)
same,Potency,W2,4.26 µM (active)
same,max response,CRL-7250,-0.295%
same,max response,HaCat [1],1.07%
same,max response,KB-3-1,0.271%
same,max response,NIH3T3,-6.28%
CCCCCCCC/C=C\CCCCCCCC(=O)NCc1ccc(O)c(OC)c1,Potency,PC26,inactive
same,Potency,SC27B,10 µM (active)
same,Potency,TAB165,8.91 µM (active)
same,max response,CRL-7250,-0.832%
same,outcome,HaCat [1],inactive
same,max response,KB-3-1,-3.68%
same,max response,NIH3T3,-24.7%
same,outcome,HACAT [2],inactive
CCCN1C[C@H](CSC)C[C@@H]2c3cccc4[nH]cc(c34)C[C@H]21,Potency,PC15,inactive
same,Potency,PC49,inactive
same,Potency,SC27B,11.2 µM (active)
same,Potency,TAB109,12.6 µM (active)
same,Potency,TAB165,14.1 µM (active)
same,Potency,W2,5.36 µM (active)
same,max response,CRL-7250,-3.21% and -8.84%
same,max response,HaCat [1],4.81% and -5.73%
same,max response,KB-3-1,9.69%
same,outcome,KB-3-1,inactive
same,Potency,NIH3T3,21.1 µM (active)
same,max response,NIH3T3,-7.31%
O=C(CCCN1CCC(O)(c2cccc(C(F)(F)F)c2)CC1)c1ccc(F)cc1,Potency,JCK,12.6 µM (active)
same,Potency,N140,7.94 µM (active)
same,Potency,P93_24,10 µM (active)
same,Potency,P94_40,8.91 µM (active)
same,Potency,PAD,10 µM (active)
same,Potency,PC49,7.94 µM (active)
same,Potency,SC27B,11.2 µM (active)
same,Potency,TAB109,8.91 µM (active)
same,Potency,TAB113,12.6 µM (active)
same,Potency,TAB165,7.94 µM (active)
same,Potency,W2,2.69 µM (active)
same,max response,CRL-7250,-19.1%
same,max response,HaCat [1],0.0234%
same,max response,KB-3-1,-16.4%
C=CCc1ccccc1OCC(O)CNC(C)C (stereo not given),Potency,N140,11.2 µM (active)
same,Potency,P93_24,4.47 µM (active)
same,Potency,P94_40,12.6 µM (active)
same,Potency,PC49,inactive
same,Potency,TAB165,10 µM (active)
same,Potency,W2,2.39 µM (active)
same,max response,CRL-7250,-1.4%
same,max response,HaCat [1],4.41%
same,max response,KB-3-1,2.54%
same,max response,NIH3T3,-0.59%
OCCN1CCN(CCCN2c3ccccc3C=Cc3ccccc32)CC1,Potency,N140,3.55 µM (active)
same,Potency,P93_24,7.94 µM (active)
same,Potency,P94_40,5.01 µM (active)
same,Potency,PAD,3.55 µM (active)
same,Potency,PC15,2.24 µM (active)
same,Potency,PC26,4.78 µM (active)
same,Potency,PC49,1.41 µM (active)
same,Potency,SC27B,7.94 µM (active)
same,Potency,TAB109,7.94 µM (active)
same,Potency,TAB113,6.31 µM (active)
same,Potency,TAB165,5.62 µM (active)
same,Potency,W2,1.51 µM (active)
same,outcome,CRL-7250,inactive
same,outcome,HaCat [1],inactive
same,max response,KB-3-1,-12.9%
same,outcome,NIH3T3,inactive
same,outcome,HACAT [2],inactive
CN1CCN(C2=Nc3ccccc3Oc3ccc(Cl)cc32)CC1,Potency,JCK,inactive
same,Potency,N140,inactive
same,Potency,P93_24,inactive
same,Potency,P94_40,inactive
same,Potency,PAD,inactive
same,Potency,PC15,inactive
same,Potency,PC49,inactive
same,Potency,SC27B,inactive
same,Potency,TAB109,inactive
same,Potency,TAB113,inactive
same,Potency,TAB165,inactive
same,outcome,CRL-7250,inactive
same,max response,HaCat [1],-5.97%
same,max response,KB-3-1,6.07%
same,max response,NIH3T3,-11%
COc1ccc(CCN(C)CCCC(C#N)(c2cc(OC)c(OC)c(OC)c2)C(C)C)cc1OC (stereo not given),Potency,PC15,inactive
same,Potency,PC49,inactive
same,Potency,W2,2.39 µM (active)
same,max response,CRL-7250,-12.1%
same,outcome,HaCat [1],inactive
same,max response,KB-3-1,-0.362%
same,max response,NIH3T3,0.424%
same,outcome,HACAT [2],inactive
CN(C)CCCN1c2ccccc2Sc2ccccc21,Potency,PC15,2 µM (active)
same,Potency,W2,0.572 µM (active)
same,max response,CRL-7250,0.274%
same,outcome,HaCat [1],inactive
same,max response,KB-3-1,-0.491%
same,max response,NIH3T3,-1.44%
same,outcome,HACAT [2],inactive
C[C@]12CCC(=O)C=C1CC[C@@H]1[C@@H]2CC[C@@]2(C)[C@H]1CC[C@]2(O)C(=O)CO,Potency,JCK,inactive
same,Potency,N140,inactive
same,Potency,P93_24,inactive
same,Potency,P94_40,inactive
same,Potency,PAD,inactive
same,Potency,PC15,inactive
same,Potency,PC49,inactive
same,Potency,SC27B,inactive
same,Potency,TAB109,inactive
same,Potency,TAB113,inactive
same,Potency,TAB165,inactive
same,Potency,W2,inactive
same,max response,CRL-7250,-9.98%
same,max response,HaCat [1],-3.7%
same,max response,KB-3-1,-11.6%
same,max response,NIH3T3,-17.4%
O=c1[nH]c(=O)n([C@H]2C[C@H](O)[C@@H](CO)O2)cc1Br,Potency,JCK,inactive
same,Potency,N140,inactive
same,Potency,P93_24,inactive
same,Potency,P94_40,inactive
same,Potency,PAD,inactive
same,Potency,PC15,inactive
same,Potency,PC26,inactive
same,Potency,PC49,inactive
same,Potency,SC27B,inactive
same,Potency,TAB109,inactive
same,Potency,TAB113,inactive
same,Potency,TAB165,inactive
same,Potency,W2,inactive
same,max response,CRL-7250,0.0744%
same,max response,HaCat [1],2.47%
same,max response,KB-3-1,2.61%
same,max response,NIH3T3,1.37%
CCN(CC)CCCN(c1ccccc1)C1Cc2ccccc2C1,Potency,JCK,11.2 µM (active)
same,Potency,N140,5.01 µM (active)
same,Potency,P93_24,4.47 µM (active)
same,Potency,P94_40,5.01 µM (active)
same,Potency,PAD,4.47 µM (active)
same,Potency,PC15,4.47 µM (active)
same,Potency,PC26,7.57 µM (active)
same,Potency,PC49,3.98 µM (active)
same,Potency,SC27B,7.94 µM (active)
same,Potency,TAB109,3.55 µM (active)
same,Potency,TAB113,3.98 µM (active)
same,Potency,TAB165,3.98 µM (active)
same,Potency,W2,0.601 µM (active)
same,max response,CRL-7250,2.42%
same,outcome,HaCat [1],inactive
same,max response,NIH3T3,-8.45%
same,outcome,HACAT [2],inactive
